Measured values taken from PubChem BioAssay AID1159580 (chemical genetic matrix, 2015).
Among all 5,500 compounds or so, about 2,000 (36%) were called active. Inconclusive results (about 18%) are left out. No stated cut-off is given here; in the data, active means normalized growth mostly below about 0.91 (no sharp cut-off); inconclusive means no clear call, values can overlap the other calls; inactive means mostly above about 0.92. The list shows a part of the results.

Test: chemical genetic growth profiling, strain panel (AID 1159580);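 further: tested at 20 µM; growth read once vehicle control cultures reached saturation at 30 °C; 1 = growth at the plate median or of vehicle wells; lower values mean less growth of the strain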
Details: S. cerevisiae deletion strains, growth OD
[1] = locus YAL013W, strain DEP1, hits give low values
[2] = locus YBR229C, strain ROT2, hits give low values
[3] = locus YDL101C, strain DUN1, hits give low values
[4] = locus YDR150W, strain NUM1, hits give low values
[5] = locus YEL061C, strain CIN8, hits give low values
[6] = locus YGR078C, strain PAC10, hits give low values
[7] = locus YGR229C, strain SMI1, hits give low values
[8] = locus YHR030C, strain SLT2, hits give low values
[9] = locus YJR043C, strain POL32, hits give low values
[10] = locus YLR039C, strain RIC1, hits give low values
[11] = locus YLR262C, strain YPT6, hits give low values
[12] = locus YNL153C, strain GIM3, hits give low values
[13] = locus YPL055C, strain LGE1, hits give low values
[14] = locus YPL241C, strain CIN2, hits give low values

Measured: normalized growth

O=c1cc(CO)occ1O
inactive: [1] 1.02 | locus YBR021W, strain FUR4, hits give low values 1 | [2] 1 | locus YCL029C, strain bik1, hits give low values 1.02 | locus YDL035C, strain GPR1, hits give low values 1.03 | locus YDL074C, strain BRE1, hits give low values 1.03 | [3] 1 | locus YDL134C, strain PPH21, hits give low values 1.01 | locus YDL185W, strain tfp1, hits give low values 1.03 | locus YDL192W, strain arf1, hits give low values 1.02 | locus YDR101C, strain arx1, hits give low values 1.03 | [4] 1.01 | locus YDR162C, strain NBP2, hits give low values 1.04 | locus YDR318W, strain mcm21, hits give low values 1.02 | locus YDR388W, hits give low values 1.02 | locus YDR502C, strain sam2, hits give low values 1.03 | [5] 1 | locus YER110C, hits give low values 1.04 | locus YER155C, strain BEM2, hits give low values 1 | locus YER167W, strain BCK2, hits give low values 1.01 | locus YGL078C, strain dbp3, hits give low values 1.03 | locus YGL086W, strain mad1, hits give low values 1 | locus YGL248W, strain PDE1, hits give low values 1 | [6] 1.01 | locus YGR135W, strain pre9, hits give low values 1.05 | [7] 1.01 | locus YGR252W, strain gcn5, hits give low values 1.05 | [8] 1 | locus YHR079C, strain IRE1 (second series), hits give low values 1.03 | locus YHR094C, strain hxt1, hits give low values 1.02 | locus YHR129C, strain ARP1, hits give low values 1.01 | locus YHR200W, strain rpn10, hits give low values 1.03 | locus YIL066C, strain RNR3, hits give low values 1.01 | locus YIL073C, strain SPO22, hits give low values 1.15 | locus YIL125W, strain kgd1, hits give low values 1.02 | locus YIR030C, strain dcg1, hits give low values 1.02 | locus YJL095W, strain BCK1, hits give low values 1.02 | locus YJL134W, strain LCB3, hits give low values 1.01 | locus YJL168C, strain set2, hits give low values 1.04 | locus YJL187C, strain SWE1 (second series), hits give low values 1.01 | [9] 1.02 | locus YKL009W, strain mrt4, hits give low values 1.03 | locus YKL068W, hits give low values 1.01 | locus YKL085W, strain MDH1 (second series), hits give low values 1.01 | locus YKL085W, strain MDH1, hits give low values 1.01 | locus YKR001C, strain vps1, hits give low values 1.03 | [10] 1.04 | locus YLR058C, strain SHM2, hits give low values 1 | locus YLR102C, strain apc9, hits give low values 1.02 | [11] 1.08 | locus YLR268W, strain sec22, hits give low values 1.02 | locus YLR330W, strain CHS5, hits give low values 1 | locus YLR342W, strain FKS1 (second series), hits give low values 1.04 | locus YLR371W, strain rom2, hits give low values 1.04 | locus YLR418C, strain cdc73, hits give low values 1.06 | locus YML016C, strain PPZ1, hits give low values 1 | locus YML032C, strain rad52, hits give low values 1.04 | locus YML124C, strain tub3, hits give low values 1.02 | locus YMR078C, strain ctf18, hits give low values 1.03 | locus YMR223W, strain ubp8, hits give low values 1.06 | locus YMR307W, strain GAS1, hits give low values 1.07 | locus YNL067W, strain RPL9B, hits give low values 1.03 | [12] 1.01 | locus YNL233W, strain BNI4, hits give low values 1.01 | locus YNL250W, strain rad50, hits give low values 1.05 | locus YNL271C, strain bni1, hits give low values 1.02 | locus YNL298W, strain CLA4, hits give low values 1.04 | locus YNL307C, strain MCK1, hits give low values 1.03 | locus YNR052C, strain pop2, hits give low values 1.01 | locus YOL012C, strain htz1 1.34 | locus YOL147C, strain pex11, hits give low values 1.03 | locus YOR061W, strain CKA2, hits give low values 1.01 | locus YOR069W, strain VPS5, hits give low values 1 | locus YOR136W, strain idh2, hits give low values 1.02 | locus YOR144C, strain elg1, hits give low values 1.03 | locus YOR184W, strain ser1, hits give low values 1.04 | locus YOR316C, strain cot1, hits give low values 1.01 | [13] 1.02 | [14] 1.01 | locus YPR119W, strain clb2, hits give low values 1.03 | locus YPR141C, strain kar3, hits give low values 1.01 | locus YPR163C, strain tif3, hits give low values 1.04 | locus YPR167C, strain met16, hits give low values 1.02 | strain wtn01, hits give low values 1.01

CCOC(=O)NC(=O)c1cn(Cc2cccs2)c(=O)[nH]c1=O
inactive: [1] 0.999 | [2] 1.02 | [3] 1 | [4] 1.02 | [5] 0.996 | [6] 0.993 | [7] 0.998 | [8] 1 | locus YHR087W, strain rtc3, hits give low values 1.01 | locus YJL187C, strain SWE1, hits give low values 1.01 | [9] 0.988 | locus YJR075W, strain HOC1, hits give low values 1.01 | [10] 1.01 | locus YLR058C, strain SHM2 (second series), hits give low values 1.01 | locus YLR085C, strain ARP6, hits give low values 1.03 | [11] 0.999 | locus YML094W, strain GIM5, hits give low values 1.01 | locus YMR219W, strain ESC1, hits give low values 1.01 | locus YMR263W, strain SAP30, hits give low values 1.01 | locus YNL128W, strain TEP1, hits give low values 0.984 | [12] 0.983 | locus YNL298W, strain CLA4 (second series), hits give low values 1.02 | locus YNL322C, strain KRE1, hits give low values 1 | locus YNR030W, strain Alg12, hits give low values 1.01 | locus YOL006C, strain TOP1, hits give low values 0.997 | [13] 1.06 | [14] 1.02 | locus YPR135W, strain CTF4, hits give low values 0.96
